According to PubChem BioAssay:
Values without a mark were called inactive. Calls of active or inactive are those of the source.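 How the source made its calls, unless noted: active means inhibition above 50%; inactive means the rest.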

Experiment: antimalarial activity against Dd2 strain (AID 2302;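 active means growth inhibition above 50% at the single 2 µM test dose, taken to imply half-maximal potency below 2 µM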;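 further: 0% = DMSO untreated growth and 100% = chloroquine plus artemisinin killed control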)
Details: P. falciparum Dd2 in RBCs, LDH growth readout, 72 h; at 2 µM; hits give high values

**Q.** Which growth inhibition does the source give for `Cc1cc(N[C@@H](Cc2ccccc2)C(=O)NCCc2ccccc2)nc(NCC2CCCCC2)n1` here?
**A.** 95% (active)

**Q.** With `CCN(CC)CCN(Cc1ccc(-c2ccc(C(F)(F)F)cc2)cc1)C(=O)Cn1c(CCc2c(F)ccc(F)c2F)nc(=O)c2ccccc21` as the molecule, how does the growth inhibition read?
**A.** 62% (active)

**Q.** Which growth inhibition does the source give for `Cc1noc(C)c1-c1ccc2c(Nc3ccccc3C(C)(C)C)c(C(=O)NCc3ccc4c(c3)OCO4)cnc2c1` here?
**A.** 88% (active)

**Q.** With `CN1CCN(c2ccc(-c3cc(-c4cc(F)c(F)c(F)c4)cnc3N)cc2)CC1` as the molecule, how does the growth inhibition read?
**A.** 12%

**Q.** With `Cc1cc(NC(=O)c2cccs2)ccc1OC1CCN(Cc2ccc(F)cc2)C1` (stereo not given) as the molecule, how does the growth inhibition read?
**A.** 92% (active)

**Q.** For `CCNc1cc(C(=O)N[C@@H](Cc2ccccc2)[C@H](O)CNC2(CC)CCCCC2)cc(N2CCCCS2(=O)=O)c1`, which growth inhibition is on record?
**A.** 98% (active)

**Q.** For `Cc1csc(-c2nc(NCc3cccnc3)ncc2-c2ccsc2)n1`, which growth inhibition is on record?
**A.** 74% (active)

**Q.** Which growth inhibition does the source give for `COc1ccc(C=NNc2cc(C)nc3ccc(OC)cc23)c(OC)c1` here?
**A.** 95% (active)

**Q.** With `O=C(c1ccc(F)c(F)c1)N1CCOC(CCN2CCC(c3ccccc3)CC2)(c2ccc(Cl)c(Cl)c2)C1` (stereo not given) as the molecule, how does the growth inhibition read?
**A.** 75% (active)

**Q.** Which growth inhibition does the source give for `COc1ccc2nccc([C@@H](O)CN3CCC(NC(=O)/C=C/c4ccc5[nH]c(=O)ccc5c4)CC3)c2c1` here?
**A.** 83% (active)

**Q.** For `COc1ccccc1CCNc1nc(C)cc(N[C@@H](Cc2ccccc2)C(=O)NCCCOC(C)C)n1`, which growth inhibition is on record?
**A.** 32%

**Q.** Which growth inhibition does the source give for `COc1ccccc1-c1cccc(Nc2c(Nc3ccc(Cl)cc3)c(=O)c2=O)c1` here?
**A.** 47%

**Q.** With `Cc1cc(-c2ccc(NC(=O)c3coc4ccc(N5C[C@@H](C)N(C)[C@@H](C)C5)cc34)cc2C)cc(C)n1` as the molecule, how does the growth inhibition read?
**A.** 62% (active)

**Q.** For `CCCCCC(C)C(C)c1cc(OC(N)=O)c2c(c1)OC(C)(C)C=C2c1ccncc1` (stereo not given), which growth inhibition is on record?
**A.** -1%

**Q.** Which growth inhibition does the source give for `Cc1cc(N[C@@H](Cc2ccccc2)C(=O)NCCOc2ccccc2)nc(NCCc2ccc(F)cc2)n1` here?
**A.** 86% (active)

**Q.** For `COc1cccc(Nc2nc(NCCO)c3ccccc3n2)c1`, which growth inhibition is on record?
**A.** 88% (active)

**Q.** For `COc1ccc(C(C(=O)NC2CCN(C[C@H](O)c3ccnc4ccc(OC)cc34)CC2)N2CCN(c3ccc([N+](=O)[O-])cc3)CC2)cc1` (stereo not given in full), which growth inhibition is on record?
**A.** 80% (active)

**Q.** With `CC(C)COc1ccc(Cl)cc1Cc1ccc(-c2nc3ccc(F)cc3[nH]2)o1` as the molecule, how does the growth inhibition read?
**A.** 49%

**Q.** Which growth inhibition does the source give for `COc1ccccc1NC(=O)OC(COc1ccc(N)cc1)CN1CC=C(c2ccccc2)CC1` (stereo not given) here?
**A.** 81% (active)

**Q.** Which growth inhibition does the source give for `COCCn1c(C)cc(C(=O)CN2C(=O)NC(C)(c3ccc(C(C)(C)C)cc3)C2=O)c1C` (stereo not given) here?
**A.** 96% (active)

**Q.** With `COc1ccc2ncc(Cl)c(CCN3CCC(NCc4ccc5c(n4)NC(=O)CO5)CC3)c2c1` as the molecule, how does the growth inhibition read?
**A.** 26%

**Q.** With `NC(=NCCCc1ccccc1)c1cccc(C(N)=NCCCc2ccccc2)n1` as the molecule, how does the growth inhibition read?
**A.** -1%

**Q.** With `COc1cc2nc(C)nc(Nc3ccc(Cc4ccccc4)cc3)c2cc1OC` as the molecule, how does the growth inhibition read?
**A.** 99% (active)

**Q.** With `COc1ccc(-c2nonc2NC(=O)c2ccc(OC(C)C)cc2)cc1OC` as the molecule, how does the growth inhibition read?
**A.** 99% (active)

**Q.** With `CCc1c(CCNCCCCCCNCCc2ccc(Br)cc2)ccc(O)c1O` as the molecule, how does the growth inhibition read?
**A.** 1%

Experiment: HepG2 cytotoxicity, primary screen, cytotoxicity control for P. falciparum antimalarial project, cell-based, ATP luminescence (AID 2303);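 further: 0% = DMSO wells and 100% = digitonin-killed cells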
Details: HepG2 viability, 24-48 h, at 10 µM, hits give high values

**Q.** For `CN(C)CCOc1cc(O)c2c(c1)OC(C)(C)C=C2c1cccs1`, which inhibition is on record?
**A.** 29%

**Q.** For `COc1ccc(Nc2nccc(N3CCC(NC(=O)Nc4ccc5c(c4)OCO5)C3)n2)cc1` (stereo not given), which inhibition is on record?
**A.** 27%

**Q.** With `O=C(NCCCCN1CCN(c2cccc(Cl)c2Cl)CC1)c1ccc2c(c1)CCN(C1CCC1)CC2` as the molecule, how does the inhibition read?
**A.** 97% (active)

**Q.** For `CNC(=O)c1cnc(Nc2ccc(N3CCN(C)CC3)cc2)nc1Nc1cccc(OC)c1`, which inhibition is on record?
**A.** 19%

**Q.** With `CC(C)n1ncc2c(C(=O)N3CCCC4CCCCC43)cc(C3CC3)nc21` (stereo not given) as the molecule, how does the inhibition read?
**A.** 7%

**Q.** Which inhibition does the source give for `O=C(Nc1cc(C(F)(F)F)cc(C(F)(F)F)c1)c1cc(C(F)(F)F)cc(C(F)(F)F)c1` here?
**A.** 21%

**Q.** Which inhibition does the source give for `CC(C)c1sc(N2CCN(C)CC2)nc1C(=O)Nc1ccc(F)cc1C(F)(F)F` here?
**A.** 3%

**Q.** Which inhibition does the source give for `O=C(NCCc1ccccc1)[C@H](Cc1ccccc1)Nc1ccnc(NCC2CCCCC2)n1` here?
**A.** 11%

**Q.** With `C=CCc1cc(OC)ccc1OCCCOc1c(C)nc(N)nc1N` as the molecule, how does the inhibition read?
**A.** 67% (active)

**Q.** With `COc1cc(Nc2nccc(N3CCC(NC(=O)c4cccc(C#N)c4)C3)n2)cc(OC)c1OC` (stereo not given) as the molecule, how does the inhibition read?
**A.** 13%

**Q.** For `Cc1ccc(NC(=O)c2ccc3ncccc3c2)cc1OC1CCN(Cc2ccsc2)CC1`, which inhibition is on record?
**A.** 21%

**Q.** For `COc1cccc(N(CCCN2C(=O)c3cccc4cccc(c34)C2=O)C(=O)c2ccccc2C)c1`, which inhibition is on record?
**A.** 20%

**Q.** With `Cc1cccc2[nH]c(-c3ccc(-c4cccc(CN5CCC(CO)CC5)c4)s3)nc12` as the molecule, how does the inhibition read?
**A.** 20%

**Q.** With `Nc1nc(N)c2c(Oc3cccnc3)cccc2n1` as the molecule, how does the inhibition read?
**A.** 65% (active)

**Q.** Which inhibition does the source give for `COc1cc2nc(Nc3ccc(C)cc3)nc(Nc3ccc(C)cc3)c2cc1OC` here?
**A.** 99% (active)

**Q.** For `Cc1cc(N[C@@H](Cc2ccccc2)C(=O)NCCc2ccccc2)nc(NCC2CCCCC2)n1`, which inhibition is on record?
**A.** 24%

**Q.** With `CCN(CC)CCN(Cc1ccc(-c2ccc(C(F)(F)F)cc2)cc1)C(=O)Cn1c(CCc2c(F)ccc(F)c2F)nc(=O)c2ccccc21` as the molecule, how does the inhibition read?
**A.** 44%

**Q.** Which inhibition does the source give for `Cc1noc(C)c1-c1ccc2c(Nc3ccccc3C(C)(C)C)c(C(=O)NCc3ccc4c(c3)OCO4)cnc2c1` here?
**A.** 37%

**Q.** With `CN1CCN(c2ccc(-c3cc(-c4cc(F)c(F)c(F)c4)cnc3N)cc2)CC1` as the molecule, how does the inhibition read?
**A.** 58% (active)

**Q.** For `Cc1cc(NC(=O)c2cccs2)ccc1OC1CCN(Cc2ccc(F)cc2)C1` (stereo not given), which inhibition is on record?
**A.** 0%

**Q.** Which inhibition does the source give for `CCNc1cc(C(=O)N[C@@H](Cc2ccccc2)[C@H](O)CNC2(CC)CCCCC2)cc(N2CCCCS2(=O)=O)c1` here?
**A.** 3%

**Q.** With `Cc1csc(-c2nc(NCc3cccnc3)ncc2-c2ccsc2)n1` as the molecule, how does the inhibition read?
**A.** -5%

**Q.** For `COc1ccc(C=NNc2cc(C)nc3ccc(OC)cc23)c(OC)c1`, which inhibition is on record?
**A.** 23%

**Q.** With `O=C(c1ccc(F)c(F)c1)N1CCOC(CCN2CCC(c3ccccc3)CC2)(c2ccc(Cl)c(Cl)c2)C1` (stereo not given) as the molecule, how does the inhibition read?
**A.** 51% (active)

**Q.** Which inhibition does the source give for `COc1ccc2nccc([C@@H](O)CN3CCC(NC(=O)/C=C/c4ccc5[nH]c(=O)ccc5c4)CC3)c2c1` here?
**A.** 2%

**Q.** With `COc1ccccc1CCNc1nc(C)cc(N[C@@H](Cc2ccccc2)C(=O)NCCCOC(C)C)n1` as the molecule, how does the inhibition read?
**A.** 10%

**Q.** With `COc1ccccc1-c1cccc(Nc2c(Nc3ccc(Cl)cc3)c(=O)c2=O)c1` as the molecule, how does the inhibition read?
**A.** 20%

**Q.** For `Cc1cc(-c2ccc(NC(=O)c3coc4ccc(N5C[C@@H](C)N(C)[C@@H](C)C5)cc34)cc2C)cc(C)n1`, which inhibition is on record?
**A.** 13%

**Q.** Which inhibition does the source give for `CCCCCC(C)C(C)c1cc(OC(N)=O)c2c(c1)OC(C)(C)C=C2c1ccncc1` (stereo not given) here?
**A.** 81% (active)

**Q.** Which inhibition does the source give for `Cc1cc(N[C@@H](Cc2ccccc2)C(=O)NCCOc2ccccc2)nc(NCCc2ccc(F)cc2)n1` here?
**A.** 5%

**Q.** Which inhibition does the source give for `COc1cccc(Nc2nc(NCCO)c3ccccc3n2)c1` here?
**A.** 1%

**Q.** Which inhibition does the source give for `COc1ccc(C(C(=O)NC2CCN(C[C@H](O)c3ccnc4ccc(OC)cc34)CC2)N2CCN(c3ccc([N+](=O)[O-])cc3)CC2)cc1` (stereo not given in full) here?
**A.** 17%

**Q.** With `CC(C)COc1ccc(Cl)cc1Cc1ccc(-c2nc3ccc(F)cc3[nH]2)o1` as the molecule, how does the inhibition read?
**A.** 35%

**Q.** For `COc1ccccc1NC(=O)OC(COc1ccc(N)cc1)CN1CC=C(c2ccccc2)CC1` (stereo not given), which inhibition is on record?
**A.** 16%

**Q.** Which inhibition does the source give for `COCCn1c(C)cc(C(=O)CN2C(=O)NC(C)(c3ccc(C(C)(C)C)cc3)C2=O)c1C` (stereo not given) here?
**A.** 7%

**Q.** With `COc1ccc2ncc(Cl)c(CCN3CCC(NCc4ccc5c(n4)NC(=O)CO5)CC3)c2c1` as the molecule, how does the inhibition read?
**A.** 25%

**Q.** With `NC(=NCCCc1ccccc1)c1cccc(C(N)=NCCCc2ccccc2)n1` as the molecule, how does the inhibition read?
**A.** 44%

**Q.** For `COc1cc2nc(C)nc(Nc3ccc(Cc4ccccc4)cc3)c2cc1OC`, which inhibition is on record?
**A.** 16%

**Q.** For `COc1ccc(-c2nonc2NC(=O)c2ccc(OC(C)C)cc2)cc1OC`, which inhibition is on record?
**A.** 11%

**Q.** For `CCc1c(CCNCCCCCCNCCc2ccc(Br)cc2)ccc(O)c1O`, which inhibition is on record?
**A.** 11%
